TcdB GH inh = blocks C. difficile toxin B glycohydrolase activity. P18177. TcdB glycohydrolase enzymatic assay, plate reader. inhibition, % at 9.99 µM. 0.24% of 350,000 active; in the data active = inhibition above about 10%
BioA inh-1 = blocks M. tuberculosis BioA enzyme activity; purified M. tuberculosis BioA enzyme, plate reader; inhibition, % at 9.99 µM; 0.096% of 360,000 active; in the data active = inhibition above about 40%; inconclusive = no clear call, values can overlap the other calls
PfHsp40 yeast = compounds rescuing yeast from Plasmodium falciparum HSP40 toxicity; S. cerevisiae expressing PfHsp40, growth rescue, ATP luminescence; growth rescue, % at 12.5 µM; 0.68% of 340,000 active; AID 504582; in the data active = growth rescue above about 28%, passing the limit was not always enough; inconclusive = no clear call, values can overlap the other calls;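 note: yeast W303a lacking pdr1 and pdr3 grown in galactose medium; growth measured after three days at 30 °C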
BH1578 lux ind = induces V. cholerae light production without autoinducers. V. cholerae BH1578 lux reporter, luminescence, 6 h. activation, % at 18.7 µM. 0.16% of 350,000 active; in the data active = activation mostly above about 9.7%, no sharp cut-off; inconclusive = no clear call, values can overlap the other calls; inactive = mostly below about 3.7%
VHR inh abs = inhibitors of human VHR1 phosphatase (DUSP3); P51452; recombinant VHR phosphatase, pNPP absorbance; inhibition, % at 13.3 µM; 0.52% of 290,000 active; AID 1654; in the data active = inhibition above about 50%
Y pestis TopoI = blocks Yersinia pestis topoisomerase I activity. Y. pestis Topo-I cleavage product accumulation, plate reader. 0.064% of 360,000 active. activity, % at 10 µM. AID 504884; in the data active = activity above about 50%, passing the limit was not always enough; inconclusive = no clear call, values can overlap the other calls
BioA inh-2 = blocks M. tuberculosis BioA aminotransferase. shares compounds with BioA inh-1. AID 651679. 310 tested, under 10 active. max activity, %. purified BioA enzyme, plate reader, dose response;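 note: top concentration of the dilution series was 10 µM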
HepG2 cytotox = cytotoxicity in HepG2 cells; shares compounds with BioA inh-1; plate reader; max activity, %; 310 tested, under 10 active; AID 651898
3T3 cytotox 5 = cytotoxicity in NIH3T3 cells; shares compounds with BioA inh-1; plate reader; activity change, negative = cytotoxicity, % at 26 µM; 310 tested, under 10 active
Starred values were filed as active, the others as inactive; i = inactive; ? = inconclusive; . = no result given; [ ] = dose if it differs, or a comment. Rows were chosen to be rich in hits. Some 1.2% of all compounds tested hit in one or more screens of this group. Unless noted, the rule behind the calls is not given here.

SMILES	TcdB GH inh	BioA inh-1	PfHsp40 yeast	BH1578 lux ind	VHR inh abs	Y pestis TopoI	BioA inh-2	HepG2 cytotox	3T3 cytotox 5
CC1CCCC(C)N1C(=O)COC(=O)c1c[nH]c2ccccc12 (stereo not drawn)	0	1	-2	-2	.	0	.	.	.
C/C(=N\NC(=O)c1cccnc1)c1ccc(Br)cc1	-3	16	0	-1	16	-5	.	.	.
CCc1cccc2c(C(=O)COC(=O)c3c(C)noc3C)c[nH]c12	1	1	0	-2	10	-4	.	.	.
COc1ccc(CCNC(=O)c2cnc3n(c2=O)CCS3)cc1OC	.	48*	1	3	18	9	-3	16	3
Cc1nc2c(C)cccn2c1/C(O)=C1\C(=O)C(=O)N(CCN(C)C)C1c1ccccc1 (stereo not drawn)	4	.	-1	0	5	4	.	.	.
COc1cccc(-c2ccc3c(c2)[C@H]2[C@H](CCN2C(=O)C2CCC2)[C@@H](CO)N3)c1	.	60*	.	.	.	.	-10	i	-2
O=C(Nc1ccc(F)cc1)NC1CCN(Cc2nnnn2Cc2ccco2)CC1	.	74*	-1	i	-1	-1	6	?	0
O=C(Nc1ccc(N2CCOCC2)c(Cl)c1)c1cccnc1	.	47*	-2	-1	10	-4	-3	-16	-6
Cc1ccc(OCCNC(=O)Cn2cnc3c(=O)n(C)c(=O)n(C)c32)cc1C	.	-2	1	i	26	5	.	.	.
c1ccc(Nc2nc(CSc3ncn[nH]3)cs2)cc1	4	.	3	-1	-15	-7	.	.	.
Cc1nc2sc(C(c3ccc(Cl)cc3)N3CCN(c4ccccc4F)CC3)c(O)n2n1 (stereo not drawn)	.	43*	1	-6	18	-2	10	-5	-4
CN1c2ccc(-c3cccc(F)c3)cc2[C@H]2[C@H](CCN2C(=O)C2CC2)[C@H]1CO	-3	41*	.	.	.	.	6	i	0[23.5 µM]
O=C(CSc1nc2ccccc2c(=O)n1-c1ccccc1)N1CCN(CCO)CC1	.	50*	-1	-3	39	-6	-5	?	0
O=c1oc2ccccc2c(N2CCCCC2)c1CN1CCCC1	.	0	1	i	8	14	.	.	.
COc1ccc(-c2csc(N3CCC(c4ccccc4)CC3)n2)cc1	0	0	-1	2	23	-6	.	.	.
CC(C)c1cc(C(=O)NC2CCCc3c2cnn3-c2ccccc2F)no1 (stereo not drawn)	0	0	1	0	7	29	.	.	.
O=C(C1CC1)N1CC[C@@H]2[C@H](CO)Nc3ccc(Br)cc3[C@@H]21	-1	85*	.	.	.	.	?	i	-5
Cc1ccc(NC(=O)Cc2noc3ccccc23)cc1	.	-1	0	-1	0	0	.	.	.
CCc1ccccc1NC1=NCC(=O)N1Cc1ccc(OC)cc1	.	2	2	-1	20	7	.	.	.
COc1cc(/C=C/C(=O)Nc2cccnc2)cc(OC)c1OC	2	50*	2	0	16	3	-4	-7	-3
Cc1c(NC(=O)c2cc3ccccc3o2)cccc1-n1cnnn1	1	46*	.	-1	.	6	-5	-20	3
COc1ccc(NC(=O)Nc2ccc3c(c2)CC(=O)N([C@@H](C)CO)C[C@@H](C)[C@@H](CN(C)Cc2ccccc2)O3)cc1	1	1	.	.	.	.	.	.	.
CC1(C)CC(NC(=O)c2ccc(Cl)cc2)CC(C)(C)N1	0	-1	1	i	36	1	.	.	.
O=[N+]([O-])c1cccc(C(=Nc2ccccc2Cl)NO)c1	.	2	0	i	17	6	.	.	.
CCCNC(=O)c1nnsc1S(=O)c1ccc(Cl)cc1 (stereo not drawn)	-1	.	16	0	3	14	.	.	.
SMILES	TcdB GH inh	BioA inh-1	PfHsp40 yeast	BH1578 lux ind	VHR inh abs	Y pestis TopoI	BioA inh-2	HepG2 cytotox	3T3 cytotox 5
COc1cc(-c2n[nH]c(=S)n2C(C)c2ccccc2)cc(OC)c1OC (stereo not drawn)	2	64*	-1	-1	15	-1	-5	20	1
CC(C)NC(=O)COc1ccc(S(=O)(=O)N2CCOCC2)cc1	.	-1	0	3	10	7	.	.	.
Cc1nc2nc(SCC(=O)N3CCC4(CC3)OCCO4)nn2c(C)c1Cc1ccccc1	.	74*	-1	0	-15	23	-9	25	8
CC1=CC2=NC(=O)/C(=C\c3cc(C)n(-c4ccccc4F)c3C)C(=N)N2O1	4	41*	2	i	15	8	-5	44	-1
C=CCn1c(COc2ccccc2F)nnc1SCCN1C(=O)c2ccccc2C1=O	.	44*	-1	i	9	20	-7	12	0
CO[C@H]1CN(C)C(=O)c2ccc(NC(C)=O)cc2OC[C@@H](C)N(C(=O)C2CCCCC2)C[C@H]1C	1	53*	.	.	.	.	-3	i	3
O=C(Nc1ccccc1)N1CCN(Cc2ccc3c(c2)OCO3)CC1	1	76*	-1	0	25	4	7	?	?
Oc1ccc(Cl)cc1Cc1ccccc1	0	4	7	i	.	2	.	.	.
O=C(N[C@H]1CC[C@@H](CCn2cc(-c3cccnc3)nn2)O[C@@H]1CO)c1ccccc1F	1	55*	.	.	.	.	8	i	7
COc1cc(C(=O)Nc2cccnc2)cc(OC)c1OC	2	80*	0	-1	10	5	-9	-14	-10
O=C(Nc1ccccc1Oc1ccccc1)c1cnccn1	.	0	1	-1	3	10	.	.	.
O=c1c2ccccc2nc(-c2ccccc2)n1/N=C/c1ccc([N+](=O)[O-])cc1	.	-1	0	0	19	1	.	.	.
O=C(CSc1nc2cc(C(=O)O)ccc2c(=O)n1-c1ccc(F)cc1)Nc1ccc(F)c(F)c1F	0	81*	2	-8	-6	-4	-9	-8	-12
O=C(COc1ccc2c3c(c(=O)oc2c1)CCC3)NCC1CCC(C(=O)O)CC1 (stereo not drawn)	1	7	-1	-1	11	3	.	.	.
Cc1ccc(NC(=O)c2cc(-c3ccco3)on2)cc1C	.	-2	0	0	11	7	.	.	.
CCC(=O)Nc1ccc2c(c1)C(=O)N(C)C[C@H](OC)[C@@H](C)CN(C(=O)NC(C)C)[C@H](C)CO2	0	9	.	.	.	.	.	.	.
Cc1nnc(N2CCC(C(=O)N3CCCCC3)CC2)c2nn(-c3ccc(Cl)cc3)c(C)c12	.	51*	-1	-6	-4	25	4	11	-5
Cc1ccc(S(=O)(=O)N(C)C)cc1NC(=O)CSc1nncs1	1	51*	6	i	.	18	-6	-8	-1
C/C(=N\NC(=O)CN1CCCCC1)c1cccc([N+](=O)[O-])c1	1	.	1	i	.	-5	.	.	.
